Source: PubChem BioAssay (NCI)
Compounds without any hit were thinned out: in the full panel of roughly 83,000, 20% have a hit.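 Growth was measured after 48 h exposure to one concentration of compound in 96-well plates. Values under 10 count as active.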 Values without a mark were called inactive. Activity calls are given as the source filed them.

Columns and labels:
Assay in all cases: NCI-60 one-dose screen, 48 h (100 = growth as untreated, 0 = no growth, -100 = all killed)
HCT-15 colon = conditions: 10 µM unless noted
HT29 colon = conditions: 10 µM unless noted
SNB-75 CNS = conditions: 10 µM unless noted
SNB-19 CNS = conditions: 10 µM unless noted
U251 CNS = conditions: 10 µM unless noted
PC-3 prostate = conditions: 10 µM unless noted
SK-MEL-5 melanoma = conditions: 10 µM unless noted
UACC-62 melanoma = conditions: 10 µM unless noted
LOX IMVI melanoma = conditions: 10 µM unless noted
SK-MEL-28 melanoma = conditions: 10 µM unless noted
SK-MEL-2 melanoma = conditions: 10 µM
EKVX NSCLC = conditions: 10 µM unless noted
SN12C renal = conditions: 10 µM unless noted
UO-31 renal = conditions: 10 µM unless noted
TK-10 renal = conditions: 10 µM unless noted
ACHN renal = conditions: 10 µM unless noted
A498 renal = conditions: 10 µM unless noted
CCRF-CEM leukemia = conditions: 10 µM unless noted
MOLT-4 leukemia = conditions: 10 µM unless noted
CAKI-1 renal = conditions: 10 µM unless noted

Compound	growth (HCT-15 colon)	growth (HT29 colon)	growth (SNB-75 CNS)	growth (SNB-19 CNS)	growth (U251 CNS)	growth (PC-3 prostate)	growth (SK-MEL-5 melanoma)	growth (UACC-62 melanoma)	growth (LOX IMVI melanoma)	growth (SK-MEL-28 melanoma)	growth (SK-MEL-2 melanoma)	growth (EKVX NSCLC)	growth (SN12C renal)	growth (UO-31 renal)	growth (TK-10 renal)	growth (ACHN renal)	growth (A498 renal)	growth (CCRF-CEM leukemia)	growth (MOLT-4 leukemia)	growth (CAKI-1 renal)
CSC1=C(N)C(=O)c2[nH]cc(CO)c2C1=N	-89.2% (active)	-9.17% (active)	-80.2% (active)	-92.2% (active)	-95.1% (active)	-39.9% (active)	-98.8% (active)	-83.2% (active)	-84.9% (active)	-78% (active)	-52.3% (active)	-56.6% (active)	-49% (active)	-96% (active)	-83.7% (active)	1.86% (active)	-89.6% (active)	3.16% (active)	-24.3% (active)	
N#Cc1c(-c2ccc(C(F)(F)F)cc2)cc(NCC2CCS(=O)(=O)CC2)n2c1nc1ccccc12	86.2%	75.7%	52.5%	83.5%	83.2%	63.4%	77.7%	80.8%	77.5%	95.8%	89.7%	77.5%	82.3%	56.2%	93.1%		55.3%	86.2%	74.3%	80.9%
O=C1CC(c2ccc3c(c2)OCO3)c2ncn(-c3ccc(Cl)cc3)c2N1 (stereo unspecified)	24.2%	10.9%	30.1%	47.8%	21.9%	45.1%	24.8%	34.4%	51.7%	55.4%	43.4%	68.2%	56.6%	61.3%	67.9%			28.2%	32%	37.1%
CCCC(=O)OCC1OC(n2cnc3c(=S)nc(N)[nH]c32)C(OC(=O)CCC)C1OC(=O)CCC (stereo unspecified)	50.2%	30.2%	34.8%	89.3%	68.2%	76.1%	42.8%	8.36% (active)	12%	75.8%	15%	42.4%	42.8%	43.3%	23.5%	39.7%	-2.02% (active)		0.324% (active)	
COC(=O)[C@]12CC[C@@H](C)[C@H](C)[C@@H]1C1=CC[C@@H]3[C@@]4(C)C[C@@H](OC(=O)/C=C/c5ccccc5)[C@H](O)[C@@](C)(CO)[C@@H]4[C@H](O)C[C@@]3(C)[C@]1(C)CC2	-20.9% (active)	-49.3% (active)	44.1%	14.3%	-28.5% (active)	11.3%	18.3%	21.4%	-96.4% (active)	4.73% (active)	47.8%	33.8%	-83.2% (active)	19.6%	18.1%			18.8%	0.848% (active)	15.6%
O=C1CSC(c2c(F)cccc2Cl)N1NC(=O)C(O)(c1ccccc1)c1ccccc1 (stereo unspecified)	102%	95.9%	82.9%	98.4%	95.7%	95.5%	89.5%	82.8%	94.2%	107%	103%	95.2%	93.8%		113%	99.9%	102%	97%	74%	93.3%
CC(C)c1ccc(/C=N/Nc2nc3ccccc3s2)cc1	83.9%	78.8%	103%	97.7%	80.8%	77.9%	91.6%	87%	89.1%	108%	106%	87.2%	86.3%	57.1%	148%	103%	92.8%	84.8%	70.5%	
Clc1nc(Cl)c2ncn(C/C=C\Cn3cnc4c(Cl)nc(Cl)nc43)c2n1	-44.7% (active)	-65.9% (active)	-25.7% (active)	9.97% (active)	-56.5% (active)	-57.6% (active)	-81.5% (active)	-72.7% (active)	-80.1% (active)	-19% (active)	23.5%	-68% (active)	-11.3% (active)		-45.6% (active)	-94.5% (active)	-18.2% (active)	-73.4% (active)	-55.4% (active)	-97.2% (active)
CC1(C)NC(=O)c2[nH]c3c(Cl)c(Cl)ccc3c2C1C#N (stereo unspecified)	87.9%	78.2%	75.7%	87.5%	81.7%	79.6%	8.85% (active)	73.1%	85.5%	103%	80.6%	67.2%	89.5%		63.2%	78.6%		70.3%	62%	49.8%
C=CC[n+]1c(/C=C2\Sc3ccccc3N2C)sc(-c2ccccc2)c1-c1ccccc1	26.2%	6.28% (active)	12%	26.8%	15.1%	17.9%	-97.8% (active)	13.8%	10.9%	33.5%	-15.5% (active)	16.5%	8.01% (active)	6.58% (active)	-6.28% (active)			23.2%	-4.71% (active)	
COc1cc(-c2cc(-c3ccc(Nc4ccnc5cc(Cl)ccc45)cc3)nc(N3CCOCC3)n2)cc(OC)c1OC	-29.8% (active)	-21.8% (active)	-25.3% (active)	28.8%	-57.1% (active)	-5.02% (active)	28%	70.1%	4.79% (active)	7.13% (active)	83.9%	30.9%	-11.9% (active)	37.5%	-75.9% (active)	16.7%	102%	-4.98% (active)	19.6%	
COc1cc2c(cc1OCCCCN1CCN(CC(=O)Nc3ccc(Cl)cc3C(=O)c3ccccc3Cl)CC1)N=CC1CCCN1C2=O (stereo unspecified)	-65.6% (active)	-61.4% (active)	-84.7% (active)	-57.3% (active)	-88.4% (active)	-98.6% (active)	-92.6% (active)	-85.1% (active)	-84.4% (active)	-86% (active)	-67.5% (active)	-79% (active)	-81.1% (active)		-90.1% (active)	-92.4% (active)	-97.2% (active)	-59.8% (active)	-44.7% (active)	-89.8% (active)
Cc1cc2c(-c3nc4ccccn4c3Nc3cccc4ccccc34)c(O)c(O)cc2c(O)c1-c1c(C)cc2c(-c3nc4ccccn4c3Nc3cccc4ccccc34)c(O)c(O)cc2c1O	41.4%	27.5%	30%	15.6%	12.9%	16%	1.82% (active)	1.11% (active)	9.84% (active)	34.5%	38.3%	51.4%	16.7%	44%	50.9%	49.2%	29.6%	27.3%	31.2%	
C=CCCCC(=O)CCC(=O)OCC1O[C@@H](O[C@@H]2C(O)[C@@H](OC(C)=O)C(C)O[C@H]2O[C@H](CC=C)CCCCC)C(O)[C@@H](OC(=O)/C(C)=C/C)[C@@H]1OC(=O)/C=C/c1ccccc1 (stereo partly specified)	20.6%	0.411% (active)	30.1%	45.7%	11%	31.3%	-71.5% (active)	20.1%	-52.9% (active)	33%	4.44% (active)	30.5%	3.86% (active)	24.5%	27%	23.4%		29.2%	26.7%	
CC(C)=CCc1cc2c(cc1O)C1=C(C(=O)C3=C(NCCS3(=O)=O)C1=O)C(C=C(C)C)O2 (stereo unspecified)	39.8%	47.9%	71.4%	31.7%	1.89% (active)	16.4%	5.34% (active)	28.2%	4.56% (active)	24.3%	19.3%	48.6%	-43.3% (active)	41.6%	122%	62.4%		0.962% (active)	-22.3% (active)	
Nc1ncnc2c1ccn2-c1cccc(NC(=O)c2ccc(N3CCOCC3)c(C(F)(F)F)c2)c1	31.5%	38.2%	67.3%	95.7%	39.5%	35.6%	41.6%	43.4%	41.2%	81.2%	37.7%	56%	47.8%	22%		30.9%	63.3%	20.5%	47.8%	26.3%
